Compound activity (PubChem)
TDP1 cell CPT – growth inhibition of DT40 Tdp1-/-;hTDP1 cells with camptothecin (screen for TDP1 inhibitors); chicken DT40 Tdp1-/-;hTDP1 cells + 20 nM CPT, ATP luminescence, 48 h; Potency, µM (highest dose often 46.2 µM), without a hit: top-dose activity change, negative = growth inhibition, hits mostly inhibitors; 420,000 tested, 12% active; further: potency means the concentration at half of the fitted maximal effect; nearly all actives have a fitted effect of over 55% in size
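Chicken DT40 Tdp1-/- cells stably complemented with human TDP1 were seeded at 400 cells/well in medium containing 20 nM camptothecin, exposed to pin-transferred compounds, and grown at 37 °C for at least 48 hr. Viability was read as ATP luminescence.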
CtBP-E1A blk – inhibitors of CtBP/E1A interaction; 340,000 tested, 0.49% active; activity change, % (test concentration not listed); AlphaScreen GST-E1A/His-CtBP binding, 1536-well; hits give low values; AID 651724; in the data active means activity change below about -65%; inconclusive means mostly about -30% to -63%
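In 5 uL wells, 23 nL compound meets equimolar GST-E1A and His-CtBP (5X stock 125 nM each) for 2 h, 37 °C. Beads (5X, 50 ug/mL) then 1 h, 37 °C, dark.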
TDP1 inh – TDP1 (human) enzyme inhibition; Q9NUW8; recombinant TDP1, AlphaScreen DNA substrate cleavage; Potency, µM (titrated, usually from 130 µM), for the others: at the highest dose activity change, negative = inhibition, actives largely listed as inhibitors; 350,000 tested, 0.28% active; AID 485290; further: potency means the concentration at half of the fitted maximal effect; nearly all actives have a fitted effect of over 40% in size
Target sequence (Q9NUW8 whole entry, looked up): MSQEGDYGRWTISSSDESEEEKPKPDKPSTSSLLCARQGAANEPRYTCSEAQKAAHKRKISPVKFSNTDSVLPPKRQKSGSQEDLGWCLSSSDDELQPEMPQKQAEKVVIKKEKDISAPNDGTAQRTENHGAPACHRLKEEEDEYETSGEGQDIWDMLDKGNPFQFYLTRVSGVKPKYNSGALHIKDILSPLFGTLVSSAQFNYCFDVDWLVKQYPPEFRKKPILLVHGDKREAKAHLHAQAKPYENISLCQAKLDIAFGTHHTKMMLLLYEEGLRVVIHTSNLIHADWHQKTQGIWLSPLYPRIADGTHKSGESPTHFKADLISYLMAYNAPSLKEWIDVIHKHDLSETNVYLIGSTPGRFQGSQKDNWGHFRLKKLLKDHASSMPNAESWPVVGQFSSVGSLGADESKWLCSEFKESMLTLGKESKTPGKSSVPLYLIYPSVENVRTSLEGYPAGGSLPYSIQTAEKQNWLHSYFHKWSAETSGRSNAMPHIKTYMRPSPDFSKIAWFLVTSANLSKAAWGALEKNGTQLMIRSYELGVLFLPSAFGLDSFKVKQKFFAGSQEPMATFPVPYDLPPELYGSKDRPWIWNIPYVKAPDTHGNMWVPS
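Signal: AlphaScreen proximity between streptavidin donor and anti-FITC acceptor beads on intact substrate. Reaction: Tdp1 1 nM, substrate 15 nM final, 5 min RT after 15 min compound preincubation.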
IL1B secr inh – inflammasome signaling inhibition, IL-1 beta readout; THP-1 LPS/ATP IL-1B secretion, AlphaLISA, 16 h; hits give low values; activity change, % at 57.5 µM; 360,000 tested, 4.7% active; AID 743279; in the data active means activity change below about -50%; inconclusive means mostly about -30% to -49%
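THP-1 cells pretreated 1 hr with compounds (up to 57.5 uM final), then stimulated with LPS (250 ng/mL final) plus ATP (1.25 mM final); secreted IL-1B measured by AlphaLISA after 16 hr, decreased signal indicating inhibition.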
Six1-Eya2 blk – blocks human Six1 binding to Eya2. Q15475+O00167. AlphaScreen GST-Six1/His-Eya2 binding, biochemical; hits give low values. activity change, % (concentration not given with the values). 360,000 tested, 0.56% active; in the data active means activity change below about -65%; inconclusive means mostly about -30% to -63%
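AlphaScreen with GST-Six1 and His-Eya2 (5X mix: 250 nM and 500 nM), glutathione donor and nickel acceptor beads; buffer 50 mM Tris pH 8.0, 300 mM NaCl, 1 mM TCEP; 1 h at 37 C in the dark.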
DT40 TDP1 no CPT – qHTS for Inhibitors of human tyrosyl-DNA phosphodiesterase 1 (TDP1): qHTS in cells in absence of CPT; 420,000 tested, 15% active; AID 686978, 2013; DT40 Tdp1-/- hTDP1 cells, no CPT, ATP luminescence, 48 h; Potency, µM (titrated, usually from 46.2 µM), for the others: top-dose activity change, negative = growth inhibition, usual class: inhibitors; further: potency means the concentration at half of the fitted maximal effect; nearly all actives have a fitted effect of over 55% in size
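A cellular qHTS used chicken DT40 cells lacking endogenous Tdp1 but carrying stably transfected human TDP1. Compounds were applied without camptothecin, and cell growth kinetics were judged by ATP-dependent luminescence after ≥48 hr.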
* = called active by the depositor; i = inactive; ? = inconclusive; . = not tested or not shown; [ ] = another dose, or the depositor's remark. Shown are actives, neighbours in structure and some others; about 18% of the full set was active somewhere. Unless noted, the call rests on the fitted dose curve; in most records, active means well fitted curve in the direction sought with a large enough effect; inconclusive means small, poorly fitted or top-dose-only effect, or another doubt; inactive means no such curve, though single readings can be large; an effect the other way counts as inactive or inconclusive. On the % scale 0 is the no-effect control and ±100 the full control effect.

SMILES | TDP1 cell CPT | CtBP-E1A blk | TDP1 inh | IL1B secr inh | Six1-Eya2 blk | DT40 TDP1 no CPT
CCCC(=O)N1CCN(c2nc(CC(C)C)c3c(c2C#N)CCC3)CC1 | ? | -2 | 4% | -72* | -11 | 23µM*
COc1ccccc1CNC(=O)CCCCn1c(=O)c2ccccc2n(CC(=O)Nc2cccc(Cl)c2)c1=O | 23µM* | . | 1% | . | . | 9.2µM*
CCOc1ccc(-c2nc(CSCC(=O)NC3CCCc4ccccc43)c(C)o2)cc1 (configuration not stated) | 18µM* | -1 | 5% | -77* | -2 | ?
CCOC(=O)[C@H]1[C@H]2COc3ccc(Br)cc3[C@@H]2N2C(=O)N(c3ccccc3)C(=O)[C@@]12C | 18µM* | 4 | 0% | 23 | -9 | -28%
O=C(Nc1ccc2oc(-c3ccc(Cl)c(Cl)c3)nc2c1)c1ncn[nH]1 | 5.2µM* | -3 | -4% | 10 | -3 | 5.2µM*
CC1NC(=O)c2cc3ccccc3cc2-n2c1nc1cc(F)ccc1c2=O (configuration not stated) | -12% | 0 | . | 12 | -7 | ?
CCCc1cc(=O)[nH]c(Nc2ccc(Cl)cc2)n1 | ? | 9 | -1% | -76* | 1 | 16µM*
O=C(O)c1cc(Cl)ccc1OS(=O)(=O)c1ccc(Cl)s1 | 22% | 5 | 2% | 7 | -2 | -5%
Cc1cccc(N2C(=O)c3ccc(Br)cc3C2=O)n1 | . | . | 1% | . | . | .
CCN(C(=O)c1sc2nc3n(c(=O)c2c1C)CCCCC3)c1ccc(OC)cc1 | ? | . | 10% | . | . | ?
COc1ccc(C(O)P(=O)(OC(C)C)OC(C)C)cc1OC (configuration not stated) | -3% | 9 | -4% | 17 | 11 | 15%
Nc1ccccc1SC1CC(=O)N(c2ccc3c(c2)OCCO3)C1=O (configuration not stated) | -25% | -13 | . | -7 | -5 | ?
Cc1cc(C)c2c(n1)NCCC2 | -3% | . | . | . | . | -1%
Cc1nc(-c2ccc(Cl)cc2)sc1CCNC(=O)c1ccco1 | 21µM* | . | 5% | . | . | 18µM*
OC(CN1CCCCC1)Cn1c2ccc(Cl)cc2c2cc(Cl)ccc21 (configuration not stated) | ? | 10 | . | . | 7 | 15µM*
COc1ccc(-c2ccc(C(=O)NCC(C)C)c3occc23)c(C)c1 | ? | 1 | . | ? | 2 | ?
Cc1ccc(CN2CCC(CNC(=O)c3cnn(-c4ccccc4)c3C3CCN(C(=O)OC(C)(C)C)CC3)CC2)cc1 | 15µM* | . | 7% | . | . | 15µM*
COc1ccc(CC(=O)N2CCc3c([nH]c4ccccc34)C2c2ccc(SC)cc2)cc1 (configuration not stated) | ? | . | 8% | . | . | ?
CC(=O)Nc1nonc1-c1nnc(SCC(=O)Nc2ccc(C)c(Cl)c2)n1-c1ccccc1 | ? | . | 2% | . | . | 16µM*
Cn1c(SCC(=O)N2CCN(c3ccccc3)CC2)nnc1-c1ccccc1 | -8% | -1 | 0% | 12 | -4 | -16%
CC(C)Oc1cc(F)ccc1-c1cc(C(=O)Nc2ccc(C(C)C)cc2)[nH]n1 | 18µM* | 6 | . | 5 | 0 | 15µM*
COc1ccccc1C(=O)C1CCCN(C(=O)c2cn3cc(Cl)ccc3n2)C1 (configuration not stated) | -20% | 11 | -3% | 29 | -2 | ?
COCCNC(=O)c1cc2c(c(-c3cccc(-c4cc5ccccc5o4)c3)n1)[C@H](CCO)N(S(=O)C(C)(C)C)C2 (some centres not stated) | ? | -13 | . | -8 | -19 | 23µM*
CCOC(=O)c1c(S(=O)(=O)NCC(=O)Nc2ccc(F)cc2C)c(C)n(C)c1C | 1% | . | 3% | . | . | -6%
CCOP(=O)(O)c1cccc(OCCOCCOc2cccc(P(=O)(O)OCC)c2)c1 | -6% | . | -12% | -8 | -7 | -6%
SMILES | TDP1 cell CPT | CtBP-E1A blk | TDP1 inh | IL1B secr inh | Six1-Eya2 blk | DT40 TDP1 no CPT
COc1cc(F)ccc1-c1cc(C(=O)Nc2ccc(C)c(NS(C)(=O)=O)c2)[nH]n1 | ? | -5 | . | -4 | -13 | -22%
COc1ccc(S(=O)(=O)N(CCC(N)=O)Cc2ccco2)cc1OC | 7% | 1 | 3% | 2 | 10 | -12%
Cc1nn(CCCC(=O)NCc2ccccc2)c(=O)c2c1sc1ccccc12 | ? | . | 0% | . | . | -76%
Cc1ccc(C(=O)NC(=S)N2CCN(c3ccc([N+](=O)[O-])cc3)CC2)cc1 | ? | 6 | 7% | -2 | -6 | 26µM*
Cc1ccc(C(=O)OCC(=O)NCc2ccccc2)cc1S(=O)(=O)N1CCCCC1 | 15µM* | 0 | -5% | -17 | -4 | ?
CCN(C(=O)Cn1cc(C(F)(F)F)ccc1=O)C1CCS(=O)(=O)C1 (configuration not stated) | -1% | -4 | . | -5 | 12 | -5%
O=C(CSc1nc(C2CC2)nc2ccccc12)N1CCCCC1 | ? | -7 | 3% | -95* | -2 | ?
c1ccc(N=NC2=NN(c3ccccc3)CS2)cc1 | ? | ? | . | -17 | -77* | 5.8µM*
O=S(=O)(c1ccccc1)N1CCC2(CCN(Cc3ccncc3)CC2)CC1 | ? | . | . | . | . | 21µM*
Cc1ccc([N+](=O)[O-])cc1S(=O)(=O)Nc1ccc(-c2ccc(N3CCOCC3)nn2)cc1 | -1% | -6 | . | 4 | -1 | -1%
Cc1ccc(NC(=O)c2cc(N3C(=O)C=CC3=O)ccc2N2CCOCC2)cc1 | 0.82µM* | 5 | 0% | -63* | -16 | 2.3µM*
